Source: PubChem BioAssay (NCATS)
Results filed as inconclusive are left out. The source made the active and inactive calls. Calls come from the whole dose curve; as a rule, active = well fitted inhibition curve with a large enough effect; inconclusive = small, poorly fitted or top-dose-only effect; inactive = flat fitted curve, though single readings scatter.

system: KB-3-1; assay: Cytotoxic Profiling of Annotated Libraries Using Quantitative High-Throughput Screening (AID 1296008); conditions: Five cell lines viability, CellTiter-Glo ATP luminescence, 48-72 h; max response: stronger effect = lower value; note: nearly all actives have a fitted effect of over 60% in size
How it was run: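 Compounds were pin-transferred onto cells and incubated 48 or 72 hr at 37 degree Celsius, 95% humidity. CellTiter-Glo was added, plates sat 10 min at room temperature, then ATP-coupled luminescence was imaged as the viability read-out.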
% is set by controls: 0 for no effect and ±100 for the full control effect; potency is the fitted concentration of half-maximal effect.

Row | SMILES | max response | outcome | Potency
1 | N#Cc1ccc(COc2ccc(-c3cccc4nc(NC(=O)C5CC5)nn34)cc2)cn1 | -6.55% (inactive) |  | 
2 | CC(=O)O[C@H]1CC[C@]2(C)[C@H]3CC[C@]4(C)Oc5oc(C)cc(=O)c5C[C@H]4[C@]3(C)CC[C@H]2C1(C)C |  | inactive | 
3 | CC(=O)CC(=O)Nc1ccc(Cl)c(C(F)(F)F)c1 |  |  | 23.1 µM (active)
4 | C=CCNC1=C2C[C@@H](C)C[C@H](OC)[C@H](O)[C@@H](C)/C=C(\C)[C@H](OC(N)=O)[C@@H](OC)/C=C\C=C(/C)C(=O)NC(=CC1=O)C2=O | -34.3% (inactive) |  | 
5 | CC(C)C[C@@H](N)C(=O)N[C@H]1C(=O)N[C@@H](CC(N)=O)C(=O)N[C@H]2C(=O)N[C@H]3C(=O)N[C@H](C(=O)N[C@H](C(=O)O)c4cc(O)cc(O)c4-c4cc3ccc4O)[C@H](O)c3ccc(c(Cl)c3)Oc3cc2cc(c3O[C@@H]2O[C@H](CO)[C@@H](O)[C@H](O)[C@H]2O[C@H]2C[C@](C)(N)[C@H](O)[C@H](C)O2)Oc2ccc(cc2Cl)[C@H]1O |  | inactive | 
6 | Cc1ccc(-c2c(C(=O)CCl)n(CCCO)c3ncnc(N)c23)cc1 | -3.1% (inactive) |  | 
7 | Nc1ncnc2c1c(-c1ccc(Oc3ccccc3)cc1)nn2[C@@H]1CCCNC1 | -20% (inactive) |  | 
8 | CC(C)(O)C1Cc2c(ccc(C(=O)CCc3ccccc3)c2O)O1 (stereo not given) | -17.9% (inactive) |  | 
9 | O=C(Nc1cccc(C(F)(F)F)c1)Nc1ccc(Br)cc1-c1nn[nH]n1 | 7.51% (inactive) |  | 
10 | CCn1c(=O)c(-c2ccc(-c3cncs3)cc2Cl)cc2cnc(Nc3ccc(N4CCN(C)CC4)cc3)nc21 |  |  | 10.3 µM (active)
